# According to PubChem BioAssay (EPA / NIEHS):
# Where “and” joins values, the source holds several entries; their conditions need not be identical. Identical values can stand only once. Results filed as inconclusive are left out. The source holds several records for some structures; these can differ, active in one and inactive in another. Calls of active or inactive are those of the source. The calls were made as follows: active = hit-call score of the fitted dose curve at least 0.9, where 1 is the maximum; inconclusive = response in the unintended direction; inactive = score below 0.9.
# Assay: CCTE_Shafer_MEA_dev_bursting_electrodes_number: CCTE's Neural Network Formation Assay for Number of Bursting Electrodes, Shafer Lab (AID 2284043)
# Description: CCTE_Shafer_MEA_dev assay is conducted using Axion Biosystems 48 well microelectrode array (MEA) plates and Maestro recording system. Each well of the MEA plate contains a grid of 16 microelectrodes embedded in the culture surface. Electrically active cells, such as neurons, can be cultured over the electrodes, and electrical activity in these cells can be recorded extracellularly. The spontaneous firing of neurons is captured from each electrode on a microsecond timescale providing both temporally and spatially precise data. […] The CCTE_Shafer_MEA_dev assay uses primary cultures of rat cortical neurons. Recordings are made on days post-plating 5, 7, 9 and 12. As these cultures mature over time, neural networks develop functional activity and form cohesive networks in which electrical activity can be highly coordinated. CCTE_Shafer_MEA_dev_bursting_electrodes_number is 1 of 19 assay components of the CCTE_Shafer_MEA_dev assay. It measures the number of electrodes in a well with a burst rate of at least 1 burst (temporally-clustered group of action potential firing) every 2 minutes during a recording in a microelectrode array (MEA) using Axion Biosystems Maestro 768 channel amplifier with the AxIS adaptive spike detector. To collapse across multiple recordings made on days post-plating 5, 7, 9 and 12, the trapezoidal area-under-the-curve of the component is calculated.Data from the assay component CCTE_Shafer_MEA_dev_bursting_electrodes_number was analyzed into 1 assay endpoint. This assay endpoint, CCTE_Shafer_MEA_dev_bursting_electrodes_number, was analyzed in the negative analysis fitting direction relative to DMSO as the negative control and baseline of activity. Using a type of functional reporter, gain or loss-of-signal activity can be used to understand electrical activity.
# On the day prior to culture, each well was coated thoroughly with 150 uL of 0.05% polyethyleneimine (PEI, Sigma Cat P3143) in 50 mM HEPES (Sigma Cat H7523) at a pH of 8. The plate was incubated at 37C for one hour. PEI was rinsed out with 500 uL of sterile water three times. Plates were stored at 4C until the day of culture. This culture was plated at a seeding density of 1.5 x 10^5 cells/well on a 48-well MEA plate, prepared as described above. Cells were administered via a 25 uL media/laminin ([…]; Sigma Cat L2020-1MG) drop directly onto the microelectrode array, as adding the cells with the laminin results in better attachment than pre-coating with laminin. After 2 hours, an additional 475 uL of cortical media was added and the cells returned to the incubator. Exposure starts at day 0 of plating and is continued over twelve days of network development until the experiment is terminated. Cells are fed with fresh medium on DIV 5 and 9, following the recordings on those days. The entire volume of media in the well is exchanged and any vehicle or compound treatment is renewed. Complete details are found in OP-NHEERL/ISTD/SBB/TJS/2015-03-r0 (available on request, email shafer.tim@epa.gov). Measurement of the electrical activity is non-invasive, and recordings can be made from the same plate over multiple different days of the culture. In cortical neurons, this allows for the measurement of extracellular action potentials over the period during which networks form in the MEA plate.
Compound,outcome,AC50
O=S(=O)(O)C(F)(F)C(F)(F)C(F)(F)C(F)(F)C(F)(F)C(F)(F)F,inactive,–
CCC(C)(c1ccc(O)cc1)c1ccc(O)cc1,–,3.23 µM (active)
Oc1ccc(C(c2ccc(O)cc2)(C(F)(F)F)C(F)(F)F)cc1,inactive,16.7 µM (active)
ClC(Cl)=C(c1ccc(Cl)cc1)c1ccc(Cl)cc1,–,5.08 µM (active)
C=CC(N)=O,inactive,–
O=S(=O)(O)C(F)(F)C(F)(F)C(F)(F)C(F)(F)F,–,8.61 µM (active)
CCOP(=S)(OCC)SCSC(C)(C)C,–,23.1 µM (active) and 16.5 µM (active)
ClC1=C(Cl)[C@]2(Cl)[C@@H]3[C@H]4C[C@H]([C@@H]5O[C@H]45)[C@@H]3[C@@]1(Cl)C2(Cl)Cl,inactive,–
CO/C=C(/C(=O)OC)c1ccccc1COc1cccc(C(F)(F)F)n1,–,203 nM (active) and 323 nM (active)
ClC1=C(Cl)[C@]2(Cl)[C@@H]3[C@@H]4C[C@@H]([C@H]5O[C@@H]45)[C@@H]3[C@@]1(Cl)C2(Cl)Cl,–,10.2 µM (active)
Clc1ccc(C(c2ccccc2Cl)C(Cl)(Cl)Cl)cc1 (stereo not given),–,4.01 µM (active)
NS(=O)(=O)C(F)(F)C(F)(F)C(F)(F)C(F)(F)C(F)(F)C(F)(F)C(F)(F)C(F)(F)F,–,4.13 µM (active) and 1.93 µM (active)
c1cc2ccc3cccc4ccc(c1)c2c34,inactive,–
ClC1=C(Cl)[C@]2(Cl)[C@@H]3[C@@H](Cl)[C@H]4O[C@H]4[C@@H]3C1(Cl)C2(Cl)Cl,–,24.9 µM (active)
